Screening data: PubChem BioAssay, National Center for Advancing Translational Sciences (NCATS)
IkB signaling – IkB pathway inhibition in ABC-DLBCL cells; ABC-DLBCL IkBa-CBG/CBR dual luciferase ratio, 4 h; response scale: scaled: untreated 0%, proteasome inhibitor 100%; Potency, µM (highest dose often 57.1 µM), for inactives: top-dose IkBa stabilization activation; hit rate 0.04% among 110,000; AID 445; active = well fitted curve in the direction sought with a large enough effect in the signal ratio, not every such curve was filed as active; inconclusive = small, poorly fitted or top-dose-only effect, or a change in a side signal; the % refers to the signal ratio;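 note: potency is the fitted concentration of half-maximal effect; the direction sought is a rising ratio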
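Curves were fitted separately to fusion (green), unfused (red) and ratio luminescence, then classed by r2, magnitude and activity. Cells: OCI-Ly3, 4 h compound plus doxycycline at 37C; 10 uM MG-132 defined full response.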
p53ts 32C kill – cytotoxicity in p53ts cells at permissive temperature | H1299-p53A138V at 32C, ATP luminescence viability, 24 h | Potency, µM (series often up to 46.1 µM), for inactives: top-dose activity change, negative = cytotoxicity, hits mostly cytotoxic | hit rate 0.93% among 130,000 | AID 924;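 note: potency is the fitted concentration of half-maximal effect; 0% = DMSO and -100% = full killing by reference compound; nearly all actives have a fitted effect of over 55% in size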
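ATP-content luminescence (ATPlite) read-out after 24 h compound exposure at 32C in H1299-p53A138V cells (600/well). Tested up to 46 uM. Normalized to DMSO (0%) and 100 uM tamoxifen (100% killing); Hill-fit AC50.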
p53ts 39C tox – kills p53ts cells at the nonpermissive temperature | hit rate 1.5% among 130,000 | H1299-p53A138V viability at 39C, ATP luminescence, 24 h | Potency, µM (doses to about 46.1 µM), without a hit: top-dose activity change, negative = cell killing, most hits filed as cytotoxic; note: potency is the fitted concentration of half-maximal effect; % is set by controls: 0 for no effect and ±100 for the full control effect; nearly all actives have a fitted effect of over 55% in size
Imprint erasure – inducers of genomic imprint erasure in mouse ES cells; mouse ES Peg3-LacZ reporter, beta-gal luminescence, 40 h; Potency, µM (highest dose often 60.7 µM), without a hit: at the highest dose activity change, positive = activation, most hits filed as activators; hit rate 0.02% among 110,000; note: potency is the fitted concentration of half-maximal effect
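Gelatin-coated wells received 300 freshly trypsinized female ES cells with a Peg3LacZ-Neo reporter on the maternal allele, then incubated 40 hours at 37C. BetaGlo was added for 5 minutes at room temperature before a single luminescence read.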
FLuc inh – firefly luciferase inhibition; P08659; purified firefly luciferase, luminescence, 8 min; hit rate 2.2% among 72,000; Potency, µM (series often up to 57.1 µM), inactives show at the highest dose activity change, negative = inhibition, most hits filed as inhibitors; note: potency is the fitted concentration of half-maximal effect; % is set by controls: 0 for no effect and ±100 for the full control effect; nearly all actives have a fitted effect of over 40% in size
Target sequence (P08659 whole entry, looked up): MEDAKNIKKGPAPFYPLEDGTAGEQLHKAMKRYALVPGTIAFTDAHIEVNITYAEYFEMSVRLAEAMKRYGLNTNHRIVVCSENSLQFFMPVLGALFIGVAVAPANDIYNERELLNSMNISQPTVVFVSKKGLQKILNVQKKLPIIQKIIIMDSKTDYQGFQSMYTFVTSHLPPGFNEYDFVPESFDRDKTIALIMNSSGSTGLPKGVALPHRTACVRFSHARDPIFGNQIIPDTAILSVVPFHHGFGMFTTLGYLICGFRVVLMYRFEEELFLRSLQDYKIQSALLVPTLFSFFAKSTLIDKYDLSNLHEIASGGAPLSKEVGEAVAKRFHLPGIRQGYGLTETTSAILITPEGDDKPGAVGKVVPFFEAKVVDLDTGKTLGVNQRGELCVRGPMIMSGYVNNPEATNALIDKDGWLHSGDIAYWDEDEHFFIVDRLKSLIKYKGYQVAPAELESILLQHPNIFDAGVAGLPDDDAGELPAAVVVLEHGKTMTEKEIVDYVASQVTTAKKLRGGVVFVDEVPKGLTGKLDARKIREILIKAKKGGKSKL
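Luminescence read-out after 8 min at room temperature; enzyme reaction used luciferin plus 10 uM ATP (linear range) in imidazole buffer pH 7.2 with KCl, MgCl2, Tween 20 and BSA. Each sample was run as a titration.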
IMPase inh – IMPase inhibition in cells; P97697; CHO-M1 cells, IP1 accumulation, HTRF TR-FRET ratio; inhibition (IP1 accumulation), % at 46.1 µM; 120,000 tested, under 10 active; AID 901; active = well fitted curve in the direction sought with a large enough effect in the signal ratio, not every such curve was filed as active; inconclusive = small, poorly fitted or top-dose-only effect, or a change in a side signal; inactive = no such curve, though single readings can be large or run the other way; the % refers to the signal ratio;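 note: cells stimulated with carbachol in lithium chloride buffer; plate controls were DMSO basal wells for no effect and reference inhibitor wells for full effect; higher means more IMPase inhibition seen as more IP1 and lower FRET ratio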
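CHO-M1, 2000 cells/well, cultured 16–30 h; cpd up to 46 uM; carbachol (50 uM solution, stimulation buffer w/ 50 mM LiCl, pH 7.4), 30 min 37C; IP-One TR-FRET, 10 min RT; Ex 320/Em 665, 620; Hill-fit AC50.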
An asterisk follows results filed as active; ? = inconclusive; . = no result shown; ! = not active in a repeat; [ ] = another dose, or the depositor's remark. The full list was thinned out, with hits kept by preference. Unless noted, calls come from the whole dose curve; as a rule, active = well fitted curve in the direction sought with a large enough effect; inconclusive = small, poorly fitted or top-dose-only effect, or another doubt; inactive = no such curve, though single readings can be large; an effect the other way counts as inactive or inconclusive.

SMILES | IkB signaling | p53ts 32C kill | p53ts 39C tox | Imprint erasure | FLuc inh | IMPase inh
O=c1cc(-c2ccc(O)c(O)c2)oc2cc(O[C@@H]3O[C@@H](CO)[C@@H](O)[C@@H](O)[C@H]3O)cc(O)c12 | 0.9%[11.4 µM] | . | . | . | -2.3%[11.4 µM] | .
COc1cccc(-c2cn3nc4c(nc3n2)CCCC4)c1 | ? | 5.01µM* | 5.01µM* | -94.2% | 3.16µM* | 5.5
Cc1cc(C(=O)CSc2nc3ccccc3[nH]2)c(C)n1C | 0.2% | -15.0% | -18.4% | -22.9% | 15.8µM* | -2.3
CC(C)c1ccc(NC(=O)c2ccc3c(c2)CCN3S(=O)(=O)c2ccccc2)cc1 | -1.8% | -6.0% | -23.9% | -20.8%[10.9 µM] | . | .
CCOc1ccc(N2Cc3ccccc3C2)cc1 | 0.9% | 12.6µM* | ? | -60.9% | 10µM* | 10.1
Clc1ccccc1-c1nccc(NCCN2CCOCC2)n1 | -0.3%[11.4 µM] | -1.3% | -12.9% | -12.6% | 0.9%[2.29 µM] | .
COCCn1c(C)cc(C(=O)COC(=O)c2n[nH]c3ccccc23)c1C | ? | 1µM* | 2µM* | -87.0% | 1.26µM* | 1.6
CC(C)Cc1nn2cc(-c3cccc(Br)c3)nc2s1 | ? | 12.6µM* | 10µM* | -25.3%[10.9 µM] | . | .
CCN(CCN(C)C)C(=O)C1CCN(S(=O)(=O)c2c(C)noc2/C=C/c2ccccc2F)CC1 | -2.0% | -20.5% | 12.6µM* | 5.9%[10.9 µM] | . | .
c1cn(CCCNc2ncnc3nc[nH]c23)cn1 | ? | ? | -21.9% | -12.6% | 2.51µM* | -1.7
Cc1nnc(C)n1/N=C/c1ccc2c(c1)OCCO2 | 0.5% | 9.2% | -5.5% | -11.0% | 1.2% | 12.0
c1ccc(C2=Nn3c(nnc3-c3n[nH]c4c3CCC4)SC2)cc1 | 18.4% | 9.5% | -17.1% | -8.1% | 0.1% | 19.3
COc1ccc(CC(=O)NCCc2csc(-c3ccc(C(F)(F)F)cc3)n2)cc1 | 3.3% | 7.5% | -16.9% | 14.2%[10.9 µM] | . | .
Cc1ccn2c(Nc3ccccc3)c(-c3c[nH]c4ccccc34)nc2c1 | ? | -21.8% | 15.8µM* | -8.4%[10.9 µM] | . | .
O=C(Nc1ccc2c(c1)OCCO2)c1ccccc1F | ? | 5.01µM* | 7.94µM* | -88.9% | 5.01µM* | 4.8
CNC(=O)c1cc2c(cn1)[nH]c1ccccc12 | 1.0% | ? | ? | -9.0% | 25.1µM*! | -6.1
Cc1ccc(-n2nc(C)c(C(=O)NCCCN3CCN(c4ccccc4F)CC3)c2-n2cccc2)cc1 | ? | -9.2% | 12.6µM* | -18.0%[10.9 µM] | . | .
O=C(NCCCn1ccnc1)c1cn(-c2ccccc2)nc1-c1ccccc1 | -0.9% | ? | -28.7% | -1.8% | 12.6µM* | 20.5
O=c1cc(-c2ccccc2O)oc2c(O)c(O)ccc12 | 4.5%[11.4 µM] | -11.0% | -16.2% | 2.4% | -22.1%[11.4 µM] | 12.4
c1ccc(CNc2ccc3ccccc3n2)nc1 | ? | ? | ? | -88.8% | 25.1µM* | -5.5
COc1cc2c3cc1Oc1c(OC)c(OC)cc4c1[C@@H](Cc1ccc(O)c(c1)Oc1ccc(cc1)C[C@@H]3N(C)CC2)N(C)CC4 | -0.1%[11.4 µM] | -5.0% | -29.6% | -5.5% | 2.4%[11.4 µM] | 6.5
O=C(O)CC[C@H](NC(=O)c1ccccc1C(=O)O)C(=O)O | . | . | . | 11.5% | . | .
CC(=O)[C@@H]1[C@H]2[C@H](C(=O)[C@H]3OC[C@@H]2O3)[C@H]2C=Cc3ccccc3N21 | . | ? | ? | -38.7% | . | ?
COc1ccc(CC(=O)Nc2cccc(-c3nnc(-c4cccc(C)c4)o3)c2)cc1OC | ? | 12.6µM* | ? | -46.5% | ? | 9.8
Cn1c(/N=C/c2ccc3c(c2)OCO3)nc2ccccc21 | -1.9% | -5.5% | -2.5% | -11.6% | 2.51µM* | ?
Cc1ccc2cc3cc(C(=O)N4CC(C)CC(C)C4)oc3nc2c1 (stereo unspecified) | ? | -1.6% | -18.1% | -19.0% | -6.5% | 3.1
CCN(C(=O)c1cc2cc3ccc(C)cc3nc2o1)c1ccc(OC)cc1 | ? | 12.8% | 8.4% | -20.9% | -1.3% | 7.7
CCN(CC)Cc1ccc(Nc2ccnc3cc(Cl)ccc23)cc1O | . | -10.9% | -15.0% | -31.2% | . | .
COc1ccccc1NS(=O)(=O)c1cc(C(=O)O)ccc1F | . | 4.7% | 5.2% | . | . | .
